Assay outcomes (PubChem BioAssay)
The list is not random: actives were taken first. Their share in the collection is about 3.5%.
BJeLR lethal: BJeLR cell viability loss | BJeLR (HRASV12) viability, CellTiter-Glo ATP luminescence, 48 h | inhibition, % (concentration not given with the values) | 0.17% of 300,000 active | AID 1554; in the data active = inhibition above about 50%; inconclusive = no clear call, values can overlap the other calls
BoNT-A LC inh2: inhibitors of Botulinum neurotoxin A light chain protease; inhibition, % at 10 µM; 0.17% of 360,000 active; multiplex microsphere protease substrate cleavage, flow cytometry; note: plate controls were buffer without enzyme for full effect and enzyme alone for no effect
Anthrax LF prot: blocks Bacillus anthracis lethal factor protease. multiplex microsphere protease cleavage assay, LF. AID 588501. inhibition, % at 10 µM. 0.12% of 360,000 active; note: plate controls were buffer without enzyme for full effect and enzyme alone for no effect
BoNT-F LC inh: inhibitors of Botulinum neurotoxin F light chain protease | Multiplex microsphere protease cleavage assay, flow cytometry | inhibition, % at 10 µM | 0.22% of 360,000 active; in the data active = inhibition above about 35%, passing the limit was not always enough; inconclusive = no clear call, values can overlap the other calls; note: plate controls were buffer without enzyme for full effect and enzyme alone for no effect
Autofluor counter: compound fluorescence in toxin protease inhibitor counterscreen; compound autofluorescence counterscreen, microsphere flow cytometry; hits give high values; fluorescence intensity (no concentration beside the values); 3.1% of 360,000 active; AID 624483; in the data active = fluorescence intensity above about 16000; inconclusive = no clear call, values can overlap the other calls
The depositor's hits bear a star; ? = inconclusive; nt = not tested or not shown. Cut-off read from the data, not from the text of the source, unless noted: active = inhibition above about 30%; inconclusive = no clear call, values can overlap the other calls; inactive = below that.

SMILES | BJeLR lethal | BoNT-A LC inh2 | Anthrax LF prot | BoNT-F LC inh | Autofluor counter
Nc1nc2ccc(Cl)cc2cc1C(=O)NCCc1c[nH]c2ccccc12 | nt | 0 | -6 | 1 | 5507
COC(=O)c1ccc(NC(=O)c2sc3nc(-c4ccccc4)cn3c2C)cc1 | 2 | -1 | -2 | -1 | 21396*
O=C(c1cnn2c1NC(c1ccco1)CC2C(F)(F)F)N1CCN(c2cccc(Cl)c2)CC1 (stereo not drawn) | 2 | -1 | -3 | -9 | 4778
Cc1oc(C(=O)O)cc1COc1ccc2c3c(c(=O)oc2c1)CCC3 | 0 | ? | -4 | -4 | 20992*
O=C(COC(=O)c1cncc(Br)c1)NC1CCCCCC1 | -4 | 31* | 25 | 2 | 4808
Cc1ccc(NC(=O)Nc2ccc(F)cc2F)c(OC(F)F)c1 | -3 | 0 | -4 | -4 | 4071
COc1cccc(C(=O)C2CN(C)CC2c2ccc(Cl)cc2)c1 (stereo not drawn) | 9 | -1 | -3 | -4 | 5452
CC(C)c1ccc(S(=O)(=O)N(C)C2(C)CCS(=O)(=O)C2)cc1 (stereo not drawn) | 1 | 0 | 2 | -4 | 5869
OCCSc1c(F)c(SCCO)c(SCCO)c(F)c1SCCO | 4 | 0 | 0 | 2 | 23508*
O=C(c1cnn2c(C(F)(F)F)cc(-c3ccc4c(c3)OCO4)nc12)N1CCCC1 | 3 | ? | -1 | 0 | 21315*
CC(=O)Nc1cccc(C(=O)Nc2cccc3ncccc23)c1 | 5 | 2 | -2 | -9 | 4487
O=C(COC(=O)C1CC1)c1c[nH]c2ccccc12 | -2 | 4 | -16 | 5 | 19998*
O=C(NC(NCc1ccccn1)(C(F)(F)F)C(F)(F)F)c1ccco1 | 11 | 0 | 2 | 0 | 22419*
Cc1cccc(-n2nnnc2SCC(=O)NCCN2C(=O)CSC2=O)c1 | -5 | -1 | -2 | -1 | 22931*
Cc1ccc(NC(=O)Cn2c(=O)oc3ccccc32)cc1C | -2 | -3 | -2 | -8 | 3473
Cc1cc(-c2ccccc2)nc(N/N=C/c2ccco2)n1 | 5 | -2 | -3 | -5 | 24412*
N#CC(C#N)=C1C=C2C=C(N3CCCCCC3)CCC2CC1 (stereo not drawn) | 1 | 48* | 84* | 177* | 97979*
CCOn1c(-n2nc(C)cc2C)nc2ccccc2c1=O | 13 | -1 | -2 | -1 | 20487*
COc1ccc(-n2c(O)c(/C=N/NS(=O)(=O)c3ccc(C)cc3)c3ccccc3c2=O)cc1OC | 25 | -2 | 1 | -12 | 4926
O=C(Nc1ccc(F)cc1)c1cccnc1N1CCCCC1 | -5 | -4 | 1 | -5 | 21821*
CCCc1cc(=O)[nH]c(SCC(=O)Nc2ccc(OCc3ccccc3)cc2)n1 | nt | 0 | 2 | 3 | 8974
O=c1[nH]c(-c2ccc(F)cc2)nc2c1sc(=S)n2-c1ccccc1 | -2 | -1 | 0 | -8 | 2682
Cc1nn(C)cc1C(=O)Nc1c(C)nn(Cc2ccccc2Cl)c1C | 1 | 1 | -2 | -5 | 7280
COc1ccc(NC(=O)Nc2c(C)n(-c3ccccc3)c(=O)n2C)cc1OC | -7 | 0 | 5 | 5 | 3343
CCOC(=O)N=Nc1c2ccccc2c2nc3no[nH]c3nc12 | 54* | 0 | -4 | 5 | 3195
SMILES | BJeLR lethal | BoNT-A LC inh2 | Anthrax LF prot | BoNT-F LC inh | Autofluor counter
Cc1ccc(Cc2c(-c3ccc(Cl)cc3)nc3c(C)cc(Br)cn23)cc1 | nt | 1 | -5 | -4 | 6410
Cc1cccc(-n2nc3c(c2NC(=O)c2ccc(S(=O)(=O)N4CCOCC4)cc2)CSC3)c1C | nt | ? | 1 | 0 | 23238*
CCc1ccc(OCC(=O)Nc2ccc3c(c2)COC3=O)cc1 | 5 | 2 | 3 | 7 | 4020
CCOC(=O)Cc1nc2nc(C)cc(C)n2n1 | -2 | 0 | 4 | 4 | 4604
CCC1(CC)C(=O)NC(=O)NC1=Nc1ccccc1 | 3 | 0 | 0 | 0 | 1967
CC(=C/c1ccccc1)/C=N/n1c(-c2ccncc2)n[nH]c1=S | 1 | -1 | -2 | -6 | 4473
COc1ccc(C(=O)c2sc3nc(C)cc(-c4cccs4)c3c2N)cc1OC | -9 | 71* | 49* | 47* | 7178
COc1ccccc1N(CC(=O)NC1CCCC1)C(=O)CNC(=O)c1cccs1 | 8 | 0 | -6 | -7 | 3933
O=C1NC[C@H](Cc2ccccc2)N(C[C@@H]2CCCN2C[C@H](Cc2ccc(O)cc2)N2C[C@H](Cc3ccccc3)N(CC3CCCCCC3)C(=O)C2=O)C1=O | nt | -1 | -3 | 1 | 4338
Cn1nnnc1SCCNCc1ccccc1OCc1ccc(F)cc1 | -4 | 0 | -2 | -1 | 4558
Cc1cccc(Nc2c(O)nc[nH]c2=O)c1 | nt | 0 | -5 | -3 | 3398
Cc1ccc(C)c(CN2C(=O)C3(OCCCO3)c3ccccc32)c1 | 1 | -1 | -3 | -2 | 23436*
Cc1ccc(OCC(=O)Nc2ccc3c(c2)C(=O)N(CCC(=O)O)C3=O)cc1 | -8 | -1 | -1 | 2 | 6271
CCCC1=C(C(=O)OCC)C(c2cccs2)C(C#N)=C(N)O1 (stereo not drawn) | -3 | 0 | 0 | -1 | 22890*
NC(=O)c1ccccc1NC(=O)C1CCCO1 (stereo not drawn) | -4 | -4 | 2 | -21 | 3317
COc1ccc(OCC(O)CNC(=O)c2ccc(Br)cc2)cc1 (stereo not drawn) | 0 | 3 | -6 | 6 | 21623*
CCOc1cc(C(=O)N(C)CC(=O)Nc2cccc(F)c2)ccc1OCC(=O)N1CCCCC1 | -6 | -2 | -3 | 13 | 5739
CC(=O)Nc1cccc(-c2ccnc3c2CC(C(=O)Nc2ccc(Cl)cc2)O3)c1 (stereo not drawn) | nt | 0 | 0 | -1 | 3716
O=C1C(Cc2ccc(O)cc2)NC(=S)N1c1ccccc1 (stereo not drawn) | 4 | -3 | -1 | -2 | 23822*
O=C(NC1(C(F)(F)F)C(=O)Nc2c1c(=O)[nH]c(=O)n2Cc1ccccc1)c1ccc(Cl)cc1 (stereo not drawn) | 6 | 0 | -4 | 2 | 16519*
Cn1nnc2sc3c(c2c1=O)CCCC3 | 2 | -2 | -1 | -5 | 23005*
COc1ccccc1C(=O)COC(=O)CCCN=C1NS(=O)(=O)c2ccccc21 | -8 | 1 | 10 | ? | 6256
Cc1ncc(CC(=O)n2cc(C(=O)c3cc(F)ccc3O)cn2)s1 | -9 | ? | 0 | -2 | 24032*
O=C(c1ccc(C(=O)N2CCCc3ccccc32)s1)N1CCCc2ccccc21 | 2 | 0 | 3 | 2 | 9169
O=C(c1cn(-c2ccccc2)nc1-c1cccc(Br)c1)N1CCOCC1 | -5 | 0 | 0 | -2 | 2637
COc1ccc2c3c(c(=O)oc2c1OCC(=O)O)CCCC3 | 3 | 0 | -1 | -6 | 2562
COc1ccc(CCCNC(=O)C2(C)Cc3c(-c4ccc(C(N)=O)cc4)ccnc3O2)cc1 (stereo not drawn) | nt | 0 | 3 | -4 | 3000
CCc1ccccc1NC(=O)c1cccc(N2C(=O)C3C4CCC(C4)C3C2=O)c1 (stereo not drawn) | 0 | ? | -4 | -2 | 23495*
CN1CCN(/C=N/c2c(C#N)cnn2Cc2ccccc2)CC1 | 1 | ? | -5 | -3 | 20606*
